PI5P4Ka inh = qHTS for Inhibitors of phosphatidylinositol 5-phosphate 4-kinase (PI5P4K); Phosphatidylinositol 5-phosphate 4-kinase type-2 alpha (Homo sapiens), P48426; PI5P4Kalpha enzyme, ADP-Glo luminescence, 60 min; stronger effect = lower value; max response, %; 330,000 tested, 1.2% active; active = max response of -50% or lower; inconclusive = between -30% and -50%; inactive = -30% or higher; note: value at the top dose of about 77 µM; % is set by controls: 0 for no effect and ±100 for the full control effect
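Reactions run in 0.038 M HEPES pH 7.4, 0.28 mM EGTA, 0.1% CHAPS and 5% DMSO, with PI5P4Kalpha, substrate, compound and 5 microM ATP final, one hour at room temperature. Readout is ADP-Glo luminescence.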
BAZ2B block = qHTS Assay for Inhibitors of BAZ2B. Potency, µM (doses to about 114 µM), inactives show top-dose activity change, negative = inhibition, actives largely listed as inhibitors. Bromodomain adjacent to zinc finger domain protein 2B (Homo sapiens), Q9UIF8. AlphaScreen BAZ2B-H3K14Ac peptide displacement. 360,000 tested, 4.4% active; note: potency is the fitted concentration of half-maximal effect; % is set by controls: 0 for no effect and ±100 for the full control effect; nearly all actives have a fitted effect of over 60% in size
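Protein-peptide AlphaScreen: BAZ2B 50 nM, b-H3K14Ac 50 nM, 1x PBS pH 7.4 + 0.01% Tween-20. Preincubation 30 min RT; cpd 30 min RT (top 110 uM); beads 20 min RT, light-protected.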
G9a block = qHTS Assay for Inhibitors of Histone Lysine Methyltransferase G9a. Histone-lysine N-methyltransferase EHMT2 (Homo sapiens), Q96KQ7. G9a H3K9 monomethylation, AlphaScreen, 2 h. Potency, µM (series often up to 102 µM), inactives show at the highest dose activity, negative = inhibition, actives largely listed as inhibitors. 350,000 tested, 8.8% active. AID 504332, 2011; note: potency is the fitted concentration of half-maximal effect; % is set by controls: 0 for no effect and ±100 for the full control effect; nearly all actives have a fitted effect of over 75% in size
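Methyltransferase reactions run at room temperature for 2 h (20 nM enzyme, 500 nM biotin-H3K9 peptide, 20 uM SAM) after a 15 min compound preincubation; product detected by AlphaScreen beads and anti-H3K9me1 antibody.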
HP1b binding inh = HTS for Inhibitors of HP1-beta Chromodomain Interactions with Methylated Histone Tails; Chromobox protein homolog 1 (Homo sapiens), P83916; AlphaScreen HP1-beta / biotin-H3K9me3 peptide binding; Potency, µM (highest dose often 114 µM), inactives show at the top dose activity change, negative = inhibition, hits mostly inhibitors; 390,000 tested, 0.56% active; AID 540317, 2011; note: potency is the fitted concentration of half-maximal effect; nearly all actives have a fitted effect of over 70% in size
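HP1-beta protein (50 nM final) preincubated 30 min at room temperature with biotinylated H3(1-18)K9me3 peptide (50 nM) in PBS pH 7.4, 0.01% Tween-20, then compound added for 30 min. AlphaScreen streptavidin donor/nickel chelate acceptor beads (10 ug/mL final), 30 min dark, luminescence read.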
JMJD2A Tudor = qHTS Assay for Inhibitors of JMJD2A-Tudor Domain; Potency, µM (top dose mostly 114 µM), without a hit: at the highest dose activity change, negative = inhibition, hits mostly inhibitors; Lysine-specific demethylase 4A (Homo sapiens), O75164; 390,000 tested, 4.4% active; AID 504339, 2011; AlphaScreen JMJD2A-Tudor / H3K4me3 peptide binding; note: potency is the fitted concentration of half-maximal effect; % is set by controls: 0 for no effect and ±100 for the full control effect; nearly all actives have a fitted effect of over 50% in size
Target sequence (O75164 whole entry, looked up, the tested form may be a part): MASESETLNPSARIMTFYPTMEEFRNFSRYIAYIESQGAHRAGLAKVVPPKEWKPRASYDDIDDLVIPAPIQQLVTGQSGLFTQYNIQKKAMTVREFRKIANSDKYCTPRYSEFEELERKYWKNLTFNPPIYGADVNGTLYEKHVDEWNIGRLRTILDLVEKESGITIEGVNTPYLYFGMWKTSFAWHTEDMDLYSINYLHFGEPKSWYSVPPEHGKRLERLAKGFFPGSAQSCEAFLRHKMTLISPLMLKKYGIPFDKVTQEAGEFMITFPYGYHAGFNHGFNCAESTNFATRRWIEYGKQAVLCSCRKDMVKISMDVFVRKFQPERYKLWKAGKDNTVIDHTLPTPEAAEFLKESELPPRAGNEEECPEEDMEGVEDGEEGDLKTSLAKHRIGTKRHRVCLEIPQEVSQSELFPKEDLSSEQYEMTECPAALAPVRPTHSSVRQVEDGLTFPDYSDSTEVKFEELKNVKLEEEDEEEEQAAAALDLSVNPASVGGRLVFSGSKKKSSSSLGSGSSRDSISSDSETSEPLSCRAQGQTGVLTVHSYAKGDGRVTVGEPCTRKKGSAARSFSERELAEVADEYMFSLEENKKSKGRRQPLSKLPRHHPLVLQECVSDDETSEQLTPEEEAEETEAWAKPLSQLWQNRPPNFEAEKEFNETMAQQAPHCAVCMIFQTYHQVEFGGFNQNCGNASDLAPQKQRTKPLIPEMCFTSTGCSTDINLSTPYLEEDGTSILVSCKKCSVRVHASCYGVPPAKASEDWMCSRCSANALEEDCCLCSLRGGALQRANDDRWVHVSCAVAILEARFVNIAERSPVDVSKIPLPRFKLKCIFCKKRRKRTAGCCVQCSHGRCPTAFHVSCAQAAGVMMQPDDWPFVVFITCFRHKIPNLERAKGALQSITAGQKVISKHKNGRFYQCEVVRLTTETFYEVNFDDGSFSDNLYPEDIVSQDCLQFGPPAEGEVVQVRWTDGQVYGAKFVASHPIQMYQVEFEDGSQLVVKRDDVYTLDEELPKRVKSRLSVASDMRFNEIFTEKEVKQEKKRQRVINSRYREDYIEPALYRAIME
PLK1 PBD block = qHTS for Inhibitors of PLK1-PDB (polo-like kinase 1 - polo-box domain): Primary Screen. Serine/threonine-protein kinase PLK1 (Homo sapiens), P53350. 360,000 tested, 2.8% active. Potency, µM, inactives show max response, negative = inhibition, most hits filed as inhibitors. AID 720504, 2013. Plk1 PBD binding of FITC phosphopeptide, fluorescence polarization; note: potency is the fitted concentration of half-maximal effect; series mostly up to about 57 µM; % is set by controls: 0 for no effect and ±100 for the full control effect; nearly all actives have a fitted effect of over 65% in size
* marks the source's active call; other numbers are inactive results; ? = inconclusive; · = not tested or not shown; [ ] = dose if it differs, or a comment. Sampled rows, rich in hits. Any-hit rate of the full collection: about 12%. Unless noted, calls come from the whole dose curve; as a rule, active = well fitted curve in the direction sought with a large enough effect; inconclusive = small, poorly fitted or top-dose-only effect, or another doubt; inactive = no such curve, though single readings can be large; an effect the other way counts as inactive or inconclusive.

SMILES	PI5P4Ka inh	BAZ2B block	G9a block	HP1b binding inh	JMJD2A Tudor	PLK1 PBD block
CC(C)C[C@@H]1O[C@H](CCc2ccccc2)Cc2[nH]c(=S)[nH]c(=O)c21	?	·	·	·	·	-13%
C=CCCC(=O)N1CCC(n2nccc2NC(=O)c2ccccc2C)CC1	4	2%	·	18%	6%	-2%
COc1ccc(CNc2ncnc3cc(OC)c(OC)cc23)cc1	2	12%	40µM*	55%	-21%[11.4 µM]	-7%
COC(=O)CCC(=O)OC1(C)C(=O)C2=COC(c3ccc(OC)cc3)=CC2=C(Br)C1=O (stereo not drawn)	-79*	45µM*	?	?	32µM*	12µM*
O=C(Nc1ccncc1)c1ccc(-c2ccccc2)cc1	1	-34%	-4%[59 µM]	16%	-26%	-17%
COc1ccc(-n2c(C)cc(/C=C3\SC(=S)NC3=O)c2C)cc1	?	-12%	·	9%	-23%	-7%
CCOC(=O)C1CCN(Cc2nnnn2CCc2ccccc2)CC1	4	-8%	·	58%	2%	-6%
Cn1cccc1CC(=O)N/N=C\c1cccs1	-2	50µM*	·	6%	-22%	-12%
CC(CNC(=O)c1ccc(CSc2nc3ccncc3n2Cc2cccc(F)c2)cc1)c1ccccc1 (stereo not drawn)	·	-10%	-27%[59 µM]	34%	-12%	·
Cc1ccc(CN2CCN(/N=C/c3ccc(Cl)c([N+](=O)[O-])c3)CC2)cc1	6	14µM*	14µM*	?	45µM*	-1%
C#CCOc1ccc(/C=C2/C(=O)ON=C2C)cc1Cl	-15	-4%	35µM*	-5%	13µM*	2.1µM*
CCN(CC)c1ccc(NC(=O)CCN2C(=O)c3ccccc3S2(=O)=O)c(C)c1	0	13%	8.9µM*	-4%	-20%	-4%
CCOc1ccc(NC2CCN(C(C)=O)CC2)cc1	5	0%	50µM*	24%	-27%	-6%
COc1cccc2cc(S(=O)(=O)c3ccc(F)c(C)c3)c(=O)oc12	·	-13%	-20%[59 µM]	30%	-9%	·
Cc1sc2nc(SCc3nc(-c4ccccc4)no3)n(-c3ccccc3)c(=O)c2c1C	2	1%	3.2µM*	21%	12%	0%
CCOc1ccc(C(=O)CN2CCN(S(=O)(=O)c3ccc(Cl)cc3)CC2)cc1	1	-7%	35µM*	65%	-9%	-11%
C[C@@H]1CCC2[C@](C)(CO)[C@@H](O)CC[C@]2(C)[C@@]12CCC(CO)(CCO)O2 (stereo partly drawn)	1	-3%	10%	21%	-6%	27µM*
CCc1ccc(CNC(=O)c2cc(=O)[nH]c3ccc(S(=O)(=O)N4CCCCC4)cc23)cc1	·	-2%	5%[59 µM]	42%	-7%	·
CN1CCN(C2=Nc3ccccc3Sc3ccc(Cl)cc32)CC1	·	·	-48%[59 µM]	·	·	·
CCC(C)c1ccccc1N1CC(C(=O)Nc2ccc(S(=O)(=O)N3CCOCC3)cc2)CC1=O (stereo not drawn)	1	11%	50µM*	8%	-20%	0%
COc1ccc(CC(=S)NCCc2ccccc2)cc1	-20	-24%	1%[0.501 µM]	?	-13%	7.5µM*
CC(C)(C)c1ccc(OCCCN2CCCC2)cc1	7	?	0%	?	22µM*	-12%
C=CCN1CCc2cc(O)c(O)cc2C(c2ccccc2)C1 (stereo not drawn)	-3	-6%	10µM*	10%	-24%	-9%
O=Cc1ccccc1OCCOc1ccccc1C=O	·	-7%	-5%[59 µM]	40%	-3%	-12%
CCCN(CCC)c1nn2c(=O)c(C(=O)NCc3cccc(OC)c3)cnc2s1	·	-4%	20%[59 µM]	10%	-4%	·
SMILES	PI5P4Ka inh	BAZ2B block	G9a block	HP1b binding inh	JMJD2A Tudor	PLK1 PBD block
O=S(=O)(c1ccc(Cl)cc1)c1nc(-c2ccccc2Br)oc1NCc1ccccc1	·	-34%	?	5%	-33%	·
CCOC(=O)c1c(C)nsc1NC(=O)C1CCCCC1	3	17%	·	90%	36%	0%
C/C(=N\NC(=O)c1ccc(Cl)cc1)c1cccc(NC(=O)c2cccnc2)c1	5	1%	-18%	50%	-11%	-5%
O=C(NCC(=O)N(c1ccc2c(c1)OCO2)C(C(=O)NC1CCCC1)c1ccncc1)c1ccco1 (stereo not drawn)	?	-6%	-35%[12.7 µM]	?	-34%[11.4 µM]	2.7µM*
CCN(CC)c1ccc(NC(=O)c2cccn2-c2nnc(N3CCCCC3)s2)c(C)c1	·	32µM*	?	?	50µM*	·
COc1ccc(OC)c(Nc2nc(-c3cccs3)cs2)c1	·	?	?	-27%	?	-15%
CC(=O)C1=C(O)C(=O)N(c2ccc(Br)cn2)C1c1cccc([N+](=O)[O-])c1 (stereo not drawn)	2	-19%	17%[2.33 µM]	5%	-20%	-25%
Cc1[nH]n(S(=O)(=O)c2ccccc2)c(=O)c1N=Nc1cccc(Cl)c1	-10	6%	·	30%	-17%	-20%
O=C(O)Cn1c(P(=O)(O)c2ccccc2)nc2ccccc21	9	?	32µM*	-12%	35µM*	-3%
Cc1ccc(NC(=O)CCc2ccc(S(=O)(=O)NC3CCCCC3)cc2)cc1	5	10%[57.1 µM]	1%	23%	-12%	-3%
COc1cccc(C2=NN(C(=O)c3ccco3)C(c3ccco3)C2)c1 (stereo not drawn)	-1	?	45µM*	0%	-33%	-11%
C[N+](C)(C)CCOc1ccc([N+](=O)[O-])cc1	-1	-8%	-9%[59 µM]	41%	-12%	-14%
CC1(C)CC(=O)C=C(Nc2cccc(F)c2)C1	1	-11%	-9%	13%	?	30µM*
COC(=O)C1=CN(c2ccc(C)cc2)C(N)=C(C#N)C1c1ccc(OC)cc1 (stereo not drawn)	0	·	·	·	·	-19%
CCc1cc(=O)oc2cc(OCC(=O)N3CCC[C@H]3C(=O)O)ccc12	4	7%	12%[12.7 µM]	28%	-10%	-14%
c1ccc(C(c2cccs2)c2c[nH]c3ccccc23)cc1 (stereo not drawn)	·	-31%	?	15%	-26%	·
Cc1cc(C)c(S(=O)(=O)NCCc2sc(-c3cccnc3)nc2C)c(C)c1	·	-8%	-12%[59 µM]	9%[57 µM]	-17%	·
CC(=O)Nc1nc(C(=O)O)cs1	3	32µM*	22µM*	?	4µM*	-3%
[O-]/C(=C(\C(=S)Nc1ccc(SC(F)F)cc1)[n+]1cccc(CO)c1)c1ccc(Cl)s1	-5	32µM*	25µM*	-13%	?	?

Source: PubChem BioAssay
